This passage reports outcome and AC50 results from PubChem BioAssay (EPA / NIEHS).

Activity calls are given as the source filed them. Rule for the calls: active = hit-call score of the fitted dose curve at least 0.9, where 1 is the maximum; inactive = score below 0.9.

One assay in a line: ATG_AP_1_CIS: Attagene CIS-FACTORIAL HepG2 Assay for human Activator Protein 1 (AP-1) (AID 2282931). Conditions: HepG2 Attagene cis-factorial AP-1 reporter mRNA; actives raise or lower the signal. In outline: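 Endogenous transcription-factor activity in human HepG2 liver cells is read through a cis-promoter reporter transcript, sampled 24 h after dosing. Detection uses RT-PCR with capillary electrophoresis; values come from bidirectional fitting relative to DMSO.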
Turning to `COCCOCCOCCOCCOC`, the compound was called inactive.
Turning to `N=c1ccn2c(n1)O[C@H]1[C@H](O)[C@@H](CO)O[C@H]12`, the compound was called inactive.
On the same count and under the same terms, in the case of `O=C1CCCCCCCCCCC(=O)OCCO1` it was “inactive”.
One may read the AC50 as the midpoint of the concentration-response curve, whichever way the signal moves. As for `CCCCC/C=C\C/C=C\CCCCCCCC(=O)OC`, the half-maximal activity concentration (AC50) was 132 µM (active).
Same read-out and setting: in the case of `O=C(Oc1ccccc1)c1ccc2ccccc2c1O` it was 97.4 µM (active).
For the compound `O=CC1CC1`, the compound was called inactive.
On the same count and under the same terms, with `CCOC(=O)Cc1cccc2ccccc12` the entry was “inactive”; with `COC(=O)c1sccc1S(N)(=O)=O`, “inactive”; with `CC1(C)S[C@@H]2[C@H](NC(=O)COc3ccccc3)C(=O)N2[C@H]1C(=O)O`, “inactive”.
Still for that read-out and setting: with `[Cl][In]([Cl])[Cl]` the entry was “inactive”; with `CCCCCCOC(=O)C(C)CC` (stereo not given), “inactive”; with `CCO[Si](CCCN=C=O)(OCC)OCC`, “inactive”.
Still for that read-out and setting: with `CCCCCCCCCCCCCCCCCC#N` the entry was “inactive”; with `[Cl][Nd]([Cl])[Cl]`, “inactive”.
As to `O=Nc1ccc(O)cc1`, the outcome was inactive.
Turning to `Cc1ccc(C2OC[C@@H]3OC(c4ccc(C)cc4)O[C@H]([C@H](O)CO)[C@@H]3O2)cc1` (stereo not given in full), the AC50 was 142 µM (active).
Regarding `O=C(c1ccc(O)cc1)c1ccc(O)cc1O`, the outcome was inactive.
With `CCCOC(=O)CCCCC(=O)OCCC`, the outcome was inactive.
Same read-out and setting: with `O=C1C=CC(=O)O1` the entry was “inactive”; with `O=S1(=O)OC(c2ccc(O)cc2)(c2ccc(O)cc2)c2ccccc21`, “inactive”; with `O=C(Cl)c1cc(C(=O)Cl)cc(C(=O)Cl)c1`, “inactive”.
Same read-out and setting: in the case of `O=C(O)CC(C(=O)O)C(CC(=O)O)C(=O)O` (stereo not given) it was “inactive”.
Take `[Cl][Bi]([Cl])([c]1ccccc1)([c]1ccccc1)[c]1ccccc1`: the AC50 was 5.85 µM (active).
In the case of `COC(=O)/C=C\C(=O)O`, the result was inactive.
Still for that read-out and setting: in the case of `CC(=O)c1ccc2c(c1)CCCC2` it was “inactive”; in that of `OCCN(CCO)c1ccccc1`, “inactive”; in that of `c1ccc2c(c1)ccc1cc3c(ccc4ccccc43)cc12`, “inactive”.
The same measure, in the same setting: with `NCCCN1CCN(CCCN)CC1` the entry was “inactive”; with `COc1cc(NC(=O)CC(C)=O)c(OC)cc1Cl`, “inactive”.
Consider `O=c1[nH]nc(-c2ccc([N+](=O)[O-])o2)o1`, for which the half-maximal activity concentration (AC50) is 87.6 µM (active).
Consider `CC(=O)C=CC1C(C)=CCC(C)C1(C)C` (stereo not given), for which the call was inactive.
For the compound `CCCCCCCC[N+](C)(CCCCCCCC)CCCCCCCC`, the compound was called inactive.
Same read-out and setting: in the case of `CCCCCC/C=C\CCCCCCCC(=O)O` it was “inactive”.
For the compound `CCCCCCCC/C=C\CCCCCCCC(=O)O`, the AC50 is 137 µM (active).
On the same count and under the same terms, in the case of `Oc1ccc(Cl)cc1Cc1cc(Cl)ccc1O` it was 17.6 µM (active).
Regarding `COCCCOCCCOC`, the compound was classed as inactive.
On the same count and under the same terms, with `CCCCCCCC(C)=O` the entry was “inactive”; with `C1=CCCC1`, “inactive”; with `CCCCCCCCc1ccc(Nc2ccc(CCCCCCCC)cc2)cc1`, “inactive”.
Consider `NC(=O)N=NC(N)=O`, for which the result was inactive.

Another assay can be described thus: ATG_AP_2_CIS: Attagene CIS-FACTORIAL HepG2 Assay for human Activator Protein 2 (AP-2) (AID 2282932). Conditions: HepG2 AP-2 cis-reporter, Attagene transcription factor profiling; actives raise or lower the signal. In outline:
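Multiplexed mRNA reporter assay in HepG2: cis-regulated units report endogenous factor activity after 24 h treatment. Fluorescence from capillary electrophoresis of RT-PCR products gives the signal, with DMSO as baseline.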
Turning to `COCCOCCOCCOCCOC`, the call was inactive.
As for `N=c1ccn2c(n1)O[C@H]1[C@H](O)[C@@H](CO)O[C@H]12`, the compound was called inactive.
Same read-out and setting: in the case of `O=C1CCCCCCCCCCC(=O)OCCO1` it was “inactive”; in that of `CCCCC/C=C\C/C=C\CCCCCCCC(=O)OC`, “inactive”; in that of `O=C(Oc1ccccc1)c1ccc2ccccc2c1O`, “inactive”.
For the compound `O=CC1CC1`, the result was inactive.
The same measure, in the same setting: with `CCOC(=O)Cc1cccc2ccccc12` the entry was “inactive”.
On the same count and under the same terms, with `COC(=O)c1sccc1S(N)(=O)=O` the entry was “inactive”; with `CC1(C)S[C@@H]2[C@H](NC(=O)COc3ccccc3)C(=O)N2[C@H]1C(=O)O`, “inactive”.
On the same count and under the same terms, with `[Cl][In]([Cl])[Cl]` the entry was “inactive”.
Regarding `CCCCCCOC(=O)C(C)CC` (stereo not given), the compound was called inactive.
Still for that read-out and setting: in the case of `CCO[Si](CCCN=C=O)(OCC)OCC` it was “inactive”; in that of `CCCCCCCCCCCCCCCCCC#N`, “inactive”; in that of `[Cl][Nd]([Cl])[Cl]`, “inactive”.
Still for that read-out and setting: in the case of `O=Nc1ccc(O)cc1` it was “inactive”.
Same read-out and setting: with `Cc1ccc(C2OC[C@@H]3OC(c4ccc(C)cc4)O[C@H]([C@H](O)CO)[C@@H]3O2)cc1` (stereo not given in full) the entry was “inactive”; with `O=C(c1ccc(O)cc1)c1ccc(O)cc1O`, “inactive”; with `CCCOC(=O)CCCCC(=O)OCCC`, “inactive”.
On to `O=C1C=CC(=O)O1`, for which the outcome was inactive.
With `O=S1(=O)OC(c2ccc(O)cc2)(c2ccc(O)cc2)c2ccccc21`, the compound was called inactive.
Regarding `O=C(Cl)c1cc(C(=O)Cl)cc(C(=O)Cl)c1`, the compound was classed as inactive.
Still for that read-out and setting: with `O=C(O)CC(C(=O)O)C(CC(=O)O)C(=O)O` (stereo not given) the entry was “inactive”; with `[Cl][Bi]([Cl])([c]1ccccc1)([c]1ccccc1)[c]1ccccc1`, “inactive”.
For `COC(=O)/C=C\C(=O)O`, the call was inactive.
On the same count and under the same terms, in the case of `CC(=O)c1ccc2c(c1)CCCC2` it was “inactive”; in that of `OCCN(CCO)c1ccccc1`, “inactive”; in that of `c1ccc2c(c1)ccc1cc3c(ccc4ccccc43)cc12`, “inactive”.
On the same count and under the same terms, with `NCCCN1CCN(CCCN)CC1` the entry was “inactive”.
As for `COc1cc(NC(=O)CC(C)=O)c(OC)cc1Cl`, the result was inactive.
The same measure, in the same setting: with `O=c1[nH]nc(-c2ccc([N+](=O)[O-])o2)o1` the entry was “inactive”; with `CC(=O)C=CC1C(C)=CCC(C)C1(C)C` (stereo not given), “inactive”; with `CCCCCCCC[N+](C)(CCCCCCCC)CCCCCCCC`, “inactive”.
On the same count and under the same terms, with `CCCCCC/C=C\CCCCCCCC(=O)O` the entry was “inactive”; with `CCCCCCCC/C=C\CCCCCCCC(=O)O`, “inactive”.
Consider `Oc1ccc(Cl)cc1Cc1cc(Cl)ccc1O`, for which the concentration at half-maximal activity (AC50) is 15.4 µM (active).
On to `COCCCOCCCOC`, for which the call was inactive.
Still for that read-out and setting: with `CCCCCCCC(C)=O` the entry was “inactive”; with `C1=CCCC1`, “inactive”; with `CCCCCCCCc1ccc(Nc2ccc(CCCCCCCC)cc2)cc1`, “inactive”.
Same read-out and setting: with `NC(=O)N=NC(N)=O` the entry was “inactive”.
